# Assay results reported in article PMC5540273 (PLoS ONE, 2017).
# How the values were obtained:
# Settings in all cases: concentration: 1 μM, replicates: in singlicate; n = 1
# MRCKB = tested on: T1, MRCKB
# T1 construct: gene CDC42BPB
# MST1R = tested on: MST1R
# MST1 = tested on: T2, MST1
# T2 construct: gene STK4
# MST2 = tested on: T3, MST2
# T3 construct: gene STK3
# MST3 = tested on: T4, MST3
# T4 construct: gene STK24
# MST4 = tested on: MST4
# MTOR = tested on: MTOR
# MUSK = tested on: MUSK
# MYLK2 = tested on: MYLK2
# MYLK4 = tested on: MYLK4
# MYLK = tested on: MYLK
# MYO3A = tested on: MYO3A
# MYO3B = tested on: MYO3B
# NDR1 = tested on: T5, NDR1
# T5 construct: gene STK38
# NDR2 = tested on: NDR2
# NEK10 = tested on: NEK10
# NEK11 = tested on: NEK11
# NEK1 = tested on: NEK1
# NEK2 = tested on: NEK2
# NEK3 = tested on: NEK3
# 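Further: KINOMEscan kinase panel screen.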
SMILES,%Inh (MRCKB) [%],%Inh (MST1R) [%],%Inh (MST1) [%],%Inh (MST2) [%],%Inh (MST3) [%],%Inh (MST4) [%],%Inh (MTOR) [%],%Inh (MUSK) [%],%Inh (MYLK2) [%],%Inh (MYLK4) [%],%Inh (MYLK) [%],%Inh (MYO3A) [%],%Inh (MYO3B) [%],%Inh (NDR1) [%],%Inh (NDR2) [%],%Inh (NEK10) [%],%Inh (NEK11) [%],%Inh (NEK1) [%],%Inh (NEK2) [%],%Inh (NEK3) [%]
Nc1ncnc2c1ncn2-c1ccc(Cl)cc1 [AH2635],0,17,2,0,0,0,11,0,14,8,0,49,0,0,31,27,0,0,0,0
Cc1nc(N(C)[C@H]2CN(C(=O)CC#N)CC[C@H]2C)c2cc[nH]c2n1,0,3,0,37,8,0,25,0,0,0,10,0,9,0,13,0,0,0,0,3
CN1C(=O)C(Nc2cc(Cl)c(O)c(Cl)c2)=C(c2ccc(Cl)cc2)C1=O [SB-404321],0,0,0,33,0,0,2,0,11,0,0,0,8,0,0,0,0,0,0,16
COc1cc(OC)cc(-c2cc3cnc(N)nc3nc2NC(=O)NC(C)(C)C)c1,0,0,0,1,0,0,58,0,13,11,7,0,0,0,0,0,0,0,3,33
Nc1ncnc2c1ncn2-c1cccc(F)c1 [SKF-97560],0,0,0,50,0,37,14,0,0,11,38,0,0,15,17,53,38,0,0,25
O=C1NC(=O)C(c2ccccc2)=C1Nc1cccc(O)c1 [SB-390534],0,20,7,24,0,9,0,8,16,15,37,17,21,0,0,0,16,0,16,30
CCCNC(=O)Nc1ccc(Oc2ncnc3ccn(C)c23)cc1,0,12,0,0,4,0,8,0,11,21,0,0,40,3,0,0,0,0,0,33
COc1cc(Nc2nccc(N3CCC(NC(=O)C4COc5ccccc5O4)C3)n2)cc(OC)c1OC (stereo not drawn) [GSK1379761],0,8,6,0,0,0,34,0,6,0,13,46,0,27,40,0,64,39,11,42
Cc1cc(Nc2nc(-c3cccc(C)n3)nc3ccccc23)ccn1 [GW872411],0,0,0,0,0,0,73,9,0,26,0,0,0,31,22,6,0,0,0,14
Nc1nc(-c2ccccc2F)c(-c2ccnc3ccccc23)s1 [GW560459],0,33,8,0,7,0,21,0,8,1,11,20,0,16,0,3,0,7,0,1
Cc1nnc(-c2ccc3ncn(-c4ccc(S(C)=O)cc4)c3c2)o1 (stereo not drawn),0,2,0,30,50,0,8,9,11,7,0,2,48,21,0,2,0,5,0,0
COc1ccc(-n2cnc3c(N)ncnc32)cc1 [SKF-97236],1,0,24,13,6,0,16,12,52,0,0,4,0,3,0,40,3,0,0,0
O=C(Nc1ccc2c(c1)OCO2)NC1CCN(c2ccnc(NCc3ccc(F)cc3)n2)CC1 [GSK1379859],0,17,5,47,0,0,8,0,0,0,20,0,0,0,0,3,8,0,3,0
O=c1cc(N2CCOCC2)nc2n(Cc3ccc(F)c(Cl)c3)ccn12 [GSK2297099],0,13,0,16,0,0,12,5,0,3,9,8,0,9,0,0,0,0,0,13
Nc1nccc2scc(-c3ccc4c(c3)CCN4C(=O)Cc3ccccc3)c12 [GSK2576924],0,17,37,0,1,0,14,13,11,9,4,11,5,27,3,9,0,0,4,10
Cc1ccc(-c2ccc3c(ccc4sc5c(c43)NC[C@@H](C)N=C5N(C)C)n2)cn1,3,13,0,0,1,0,31,0,0,100,0,0,0,0,0,0,0,0,0,20
COc1cc(Nc2nccc(N3CCC(NC(=O)C(C)c4ccc(Cl)cc4)C3)n2)cc(OC)c1OC (stereo not drawn) [GSK1379757],0,37,8,5,0,0,36,0,0,0,8,20,0,26,0,0,12,8,0,19
CCn1c(-c2nonc2N)nc2ccccc21 [SB-693162/GW549034],0,0,0,34,11,0,0,42,0,0,48,0,18,37,23,12,25,0,0,0
COc1ccc(-c2cc3c(C)nc(N)nc3n([C@H]3CC[C@H](OCCO)CC3)c2=O)cn1,0,0,6,0,23,0,96.3,0,2,7,0,0,25,11,0,22,0,0,0,19
CCn1c(-c2ccoc2)nc2cnccc21 [SB-733887],0,0,0,0,0,0,29,2,18,0,11,6,0,0,0,19,12,2,0,16
COc1cc2ncn(-c3cc(OCc4ccncc4Br)c(C(N)=O)s3)c2cc1OC [GW854278],0,74,0,23,34,24,9,4,0,70,72,0,9,0,17,0,0,0,33,29
